Our source for the binding signal values is article PMC7862700, “An all-to-all approach to the identification of sequence-specific readers for epigenetic DNA modifications on cytosine”.

What all share (test): DAPPL (digital affinity profiling via proximity ligation, sequencing); 10 mM Tris-HCl pH 7.5, 50 mM NaCl, 1 mM DTT, 4% glycerol, room temperature, 30 min; GST-TFs on glutathione beads, 16-mer random dsDNA library, 0.1% formaldehyde crosslink after washing; high values mean tight binding
In experiment [1] the target is T1, FLI1 (Homo sapiens, UniProt Q01543 1-452).
T1 sequence: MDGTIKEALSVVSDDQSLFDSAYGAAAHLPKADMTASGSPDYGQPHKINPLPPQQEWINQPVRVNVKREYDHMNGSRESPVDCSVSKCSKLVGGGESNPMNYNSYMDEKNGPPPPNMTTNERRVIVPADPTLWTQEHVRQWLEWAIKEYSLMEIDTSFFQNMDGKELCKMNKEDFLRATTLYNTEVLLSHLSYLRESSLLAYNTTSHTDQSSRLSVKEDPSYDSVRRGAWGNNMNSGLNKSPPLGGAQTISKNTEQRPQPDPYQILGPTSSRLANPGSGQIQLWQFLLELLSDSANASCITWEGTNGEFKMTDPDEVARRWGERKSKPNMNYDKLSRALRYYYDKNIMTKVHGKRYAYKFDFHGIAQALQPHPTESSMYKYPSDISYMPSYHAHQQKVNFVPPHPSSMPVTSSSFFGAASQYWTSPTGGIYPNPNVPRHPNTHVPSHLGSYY
To be noted: protein: recombinant; tags: N-terminal GST; dsDNA, one strand shown. The method in brief:
(§1)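 Sequencing on an Illumina NextSeq500 followed washing, crosslinking with 0.1% formaldehyde, proximity ligation (BsaI/T4 ligase, 1 h, 37 °C) and PCR amplification of pools that had been incubated for 30 min at room temperature with 200 nmole of a random double-stranded 16-mer DNA library in Tris/NaCl/DTT/glycerol buffer. Each pool held DNA-barcoded human transcription factors, expressed in yeast as GST fusions and captured on glutathione beads, plus a tag-only sample. Binding signal is a hexamer's read frequency for a factor divided by its frequency in the tag-only sample.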

For experiment [2], the target named is T2, ELK1 (Homo sapiens, UniProt P19419 1-428).
T2 sequence: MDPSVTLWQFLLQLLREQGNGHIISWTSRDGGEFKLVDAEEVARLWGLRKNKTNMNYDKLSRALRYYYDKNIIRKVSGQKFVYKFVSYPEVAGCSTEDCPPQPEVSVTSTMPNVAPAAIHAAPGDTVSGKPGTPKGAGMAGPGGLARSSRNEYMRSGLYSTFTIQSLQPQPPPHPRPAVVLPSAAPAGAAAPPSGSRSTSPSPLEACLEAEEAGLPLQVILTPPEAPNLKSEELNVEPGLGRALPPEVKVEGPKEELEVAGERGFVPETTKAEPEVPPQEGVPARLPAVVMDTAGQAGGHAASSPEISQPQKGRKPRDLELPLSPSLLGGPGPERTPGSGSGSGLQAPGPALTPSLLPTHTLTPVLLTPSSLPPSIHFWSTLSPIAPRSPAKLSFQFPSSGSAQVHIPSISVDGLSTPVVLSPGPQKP
The note with it: protein: recombinant; tags: N-terminal GST; dsDNA, one strand shown. The method in brief: as §1

For experiment [3], the target named is T3, GABPA (Homo sapiens, UniProt Q06546 1-454).
T3 sequence: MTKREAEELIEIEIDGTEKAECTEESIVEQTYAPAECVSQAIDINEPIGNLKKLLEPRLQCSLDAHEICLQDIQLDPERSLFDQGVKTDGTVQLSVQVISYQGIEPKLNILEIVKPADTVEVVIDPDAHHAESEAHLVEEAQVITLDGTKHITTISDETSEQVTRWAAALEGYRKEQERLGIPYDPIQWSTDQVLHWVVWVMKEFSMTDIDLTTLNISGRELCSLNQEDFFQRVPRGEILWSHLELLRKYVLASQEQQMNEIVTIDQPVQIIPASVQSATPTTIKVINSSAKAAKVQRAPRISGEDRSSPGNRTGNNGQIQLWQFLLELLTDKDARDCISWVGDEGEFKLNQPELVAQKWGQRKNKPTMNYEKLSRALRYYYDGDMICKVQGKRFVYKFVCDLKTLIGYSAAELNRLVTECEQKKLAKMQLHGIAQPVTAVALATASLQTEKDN
To be noted: protein: recombinant; tags: N-terminal GST; dsDNA, one strand shown. The method in brief: as §1

For experiment [4], the target named is T4, ERG (Homo sapiens, UniProt P11308 1-479).
T4 sequence: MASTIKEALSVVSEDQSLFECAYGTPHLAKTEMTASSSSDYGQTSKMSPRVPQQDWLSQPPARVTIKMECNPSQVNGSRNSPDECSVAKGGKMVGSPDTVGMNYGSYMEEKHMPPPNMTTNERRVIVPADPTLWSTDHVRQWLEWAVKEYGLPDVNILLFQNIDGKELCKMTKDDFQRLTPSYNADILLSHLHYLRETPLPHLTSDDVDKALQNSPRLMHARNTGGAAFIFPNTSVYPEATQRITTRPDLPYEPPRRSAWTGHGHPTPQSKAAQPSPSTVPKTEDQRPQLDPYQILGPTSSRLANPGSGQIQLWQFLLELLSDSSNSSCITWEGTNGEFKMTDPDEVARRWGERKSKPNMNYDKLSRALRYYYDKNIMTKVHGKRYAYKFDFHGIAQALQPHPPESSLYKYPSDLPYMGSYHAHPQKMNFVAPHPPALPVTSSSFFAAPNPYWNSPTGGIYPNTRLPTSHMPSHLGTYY
To be noted: protein: recombinant; tags: N-terminal GST; dsDNA, one strand shown. The method in brief: as §1

The target in experiment [5] is ELF1 (Homo sapiens, UniProt P32519 1-619). To be noted: protein: recombinant; tags: N-terminal GST; dsDNA, one strand shown. The method in brief: as §1
ELF1, sequence (P32519 whole entry): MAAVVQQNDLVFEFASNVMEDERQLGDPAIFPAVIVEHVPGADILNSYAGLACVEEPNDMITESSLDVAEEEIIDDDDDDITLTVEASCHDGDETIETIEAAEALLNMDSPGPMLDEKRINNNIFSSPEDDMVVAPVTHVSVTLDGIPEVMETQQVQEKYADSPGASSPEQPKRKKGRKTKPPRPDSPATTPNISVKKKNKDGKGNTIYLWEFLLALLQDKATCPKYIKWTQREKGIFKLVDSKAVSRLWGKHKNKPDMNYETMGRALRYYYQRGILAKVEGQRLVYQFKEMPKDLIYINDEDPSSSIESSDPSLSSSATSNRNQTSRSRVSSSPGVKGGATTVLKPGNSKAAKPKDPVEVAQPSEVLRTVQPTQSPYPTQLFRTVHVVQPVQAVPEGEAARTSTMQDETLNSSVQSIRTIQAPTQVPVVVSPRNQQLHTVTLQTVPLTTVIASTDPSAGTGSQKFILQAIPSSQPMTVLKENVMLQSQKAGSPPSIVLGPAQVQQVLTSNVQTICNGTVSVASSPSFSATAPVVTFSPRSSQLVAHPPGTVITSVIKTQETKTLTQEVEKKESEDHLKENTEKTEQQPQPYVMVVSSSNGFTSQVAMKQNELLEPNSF
Experiment [6] has as its target T5, EHF (Homo sapiens, UniProt Q9NZC4 1-300).
T5 sequence: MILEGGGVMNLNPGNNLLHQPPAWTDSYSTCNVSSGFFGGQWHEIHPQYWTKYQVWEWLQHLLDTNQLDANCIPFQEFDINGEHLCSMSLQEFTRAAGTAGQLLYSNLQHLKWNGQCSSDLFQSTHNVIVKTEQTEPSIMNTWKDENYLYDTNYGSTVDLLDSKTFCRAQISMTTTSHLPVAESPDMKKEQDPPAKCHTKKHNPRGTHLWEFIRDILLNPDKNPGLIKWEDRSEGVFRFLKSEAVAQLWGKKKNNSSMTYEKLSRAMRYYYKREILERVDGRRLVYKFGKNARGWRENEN
The note with it: protein: recombinant; tags: N-terminal GST; dsDNA, one strand shown. The method in brief: as §1

The target in experiment [7] is SPI1 (Homo sapiens, UniProt P17947 1-270). The note with it: protein: recombinant; tags: N-terminal GST; dsDNA, one strand shown. The method in brief:
as §1

Experiment [8] has as its target SPIB (Homo sapiens, UniProt Q01892 1-262). The note with it: protein: recombinant; tags: N-terminal GST; dsDNA, one strand shown. The method in brief: as §1
Experiment [9] concerns the target T6, FEV (Homo sapiens, UniProt Q99581 1-238).
T6 sequence: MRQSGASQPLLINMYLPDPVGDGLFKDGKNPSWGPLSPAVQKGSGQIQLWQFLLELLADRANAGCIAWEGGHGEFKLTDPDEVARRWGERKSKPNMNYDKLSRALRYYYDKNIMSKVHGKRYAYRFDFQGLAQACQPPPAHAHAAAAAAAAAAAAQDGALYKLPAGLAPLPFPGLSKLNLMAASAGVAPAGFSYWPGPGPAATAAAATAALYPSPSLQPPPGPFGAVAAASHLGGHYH
To be noted: protein: recombinant; tags: N-terminal GST; dsDNA, one strand shown. The method in brief:
as §1

Experiment [10] addresses ETV5 (Homo sapiens, UniProt P41161 1-510). To be noted: protein: recombinant; tags: N-terminal GST; dsDNA, one strand shown. The method in brief:
as §1

The target in experiment [11] is HSF1 (Homo sapiens, UniProt Q00613 1-529). To be noted: protein: recombinant; tags: N-terminal GST; chain copies: 3; dsDNA, one strand shown. The method in brief: as §1
HSF1, sequence (Q00613 whole entry): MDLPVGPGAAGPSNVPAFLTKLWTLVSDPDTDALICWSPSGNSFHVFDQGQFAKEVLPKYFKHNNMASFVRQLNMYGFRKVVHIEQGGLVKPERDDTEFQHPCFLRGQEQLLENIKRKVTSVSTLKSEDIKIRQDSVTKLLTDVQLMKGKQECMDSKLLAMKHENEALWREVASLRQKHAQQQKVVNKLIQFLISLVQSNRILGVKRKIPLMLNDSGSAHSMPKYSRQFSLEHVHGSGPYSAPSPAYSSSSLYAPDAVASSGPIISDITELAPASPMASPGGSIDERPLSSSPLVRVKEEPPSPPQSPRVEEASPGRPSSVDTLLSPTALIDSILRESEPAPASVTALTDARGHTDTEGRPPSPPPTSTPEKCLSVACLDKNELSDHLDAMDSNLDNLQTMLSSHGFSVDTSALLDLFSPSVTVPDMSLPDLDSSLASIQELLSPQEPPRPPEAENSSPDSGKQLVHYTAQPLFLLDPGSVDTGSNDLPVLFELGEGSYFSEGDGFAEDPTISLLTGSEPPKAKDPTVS
Experiment [12] deals with T7, SPIC (Homo sapiens, UniProt Q8N5J4 1-248).
T7 sequence: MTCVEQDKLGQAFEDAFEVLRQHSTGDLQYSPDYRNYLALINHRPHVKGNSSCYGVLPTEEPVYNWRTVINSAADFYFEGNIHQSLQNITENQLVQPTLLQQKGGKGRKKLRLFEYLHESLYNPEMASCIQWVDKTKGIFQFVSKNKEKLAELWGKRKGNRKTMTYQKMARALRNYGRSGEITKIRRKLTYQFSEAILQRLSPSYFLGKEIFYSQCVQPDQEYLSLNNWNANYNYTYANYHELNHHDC
To be noted: protein: recombinant; tags: N-terminal GST; dsDNA, one strand shown. The method in brief: as §1

For experiment [13], the target named is ELF4 (Homo sapiens, UniProt Q99607 1-663). To be noted: protein: recombinant; tags: N-terminal GST; dsDNA, one strand shown. The method in brief:
as §1

The target of experiment [14] is T8, ELK4 (Homo sapiens, UniProt P28324-2 1-405).
T8 sequence: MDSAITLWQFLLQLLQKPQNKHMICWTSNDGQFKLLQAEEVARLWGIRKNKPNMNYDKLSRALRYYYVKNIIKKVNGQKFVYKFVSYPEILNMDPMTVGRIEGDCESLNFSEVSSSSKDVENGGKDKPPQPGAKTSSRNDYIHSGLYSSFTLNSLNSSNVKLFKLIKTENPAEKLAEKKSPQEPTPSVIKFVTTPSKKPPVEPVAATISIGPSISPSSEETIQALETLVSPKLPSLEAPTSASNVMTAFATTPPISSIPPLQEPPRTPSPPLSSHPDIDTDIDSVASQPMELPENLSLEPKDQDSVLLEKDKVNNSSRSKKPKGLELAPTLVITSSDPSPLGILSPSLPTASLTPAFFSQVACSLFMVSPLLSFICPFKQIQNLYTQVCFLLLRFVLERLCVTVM
The note with it: protein: recombinant; tags: N-terminal GST; dsDNA, one strand shown. The method in brief:
as §1

The target of experiment [15] is T9, ETV2 (Homo sapiens, UniProt O00321 1-342).
T9 sequence: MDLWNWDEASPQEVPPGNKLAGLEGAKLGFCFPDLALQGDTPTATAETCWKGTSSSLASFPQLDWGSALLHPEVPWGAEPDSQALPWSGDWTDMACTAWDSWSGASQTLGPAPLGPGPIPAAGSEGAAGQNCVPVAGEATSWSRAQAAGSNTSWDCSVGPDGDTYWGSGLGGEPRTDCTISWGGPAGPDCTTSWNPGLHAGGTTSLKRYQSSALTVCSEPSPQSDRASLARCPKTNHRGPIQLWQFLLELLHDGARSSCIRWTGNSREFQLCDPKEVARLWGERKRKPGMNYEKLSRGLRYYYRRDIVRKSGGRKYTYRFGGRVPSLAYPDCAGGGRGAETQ
To be noted: protein: recombinant; tags: N-terminal GST; dsDNA, one strand shown. The method in brief:
as §1

Experiment [16] addresses T10, ELF3 (Homo sapiens, UniProt P78545 1-371).
T10 sequence: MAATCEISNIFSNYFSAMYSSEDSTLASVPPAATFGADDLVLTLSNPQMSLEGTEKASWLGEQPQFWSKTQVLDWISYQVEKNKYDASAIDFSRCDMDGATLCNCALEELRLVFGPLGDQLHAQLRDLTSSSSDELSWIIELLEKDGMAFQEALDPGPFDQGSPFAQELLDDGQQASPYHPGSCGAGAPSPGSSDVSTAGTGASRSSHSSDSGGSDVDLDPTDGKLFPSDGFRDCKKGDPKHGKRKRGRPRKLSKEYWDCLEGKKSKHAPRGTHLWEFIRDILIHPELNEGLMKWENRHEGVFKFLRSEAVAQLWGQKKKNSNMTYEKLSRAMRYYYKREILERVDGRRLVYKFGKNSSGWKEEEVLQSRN
The note with it: protein: recombinant; tags: N-terminal GST; dsDNA, one strand shown. The method in brief: as §1

Experiment [17] has as its target ETV1 (Homo sapiens, UniProt P50549 1-477). The note with it: protein: recombinant; tags: N-terminal GST; dsDNA, one strand shown. The method in brief: as §1

ELF4, sequence (Q99607 whole entry): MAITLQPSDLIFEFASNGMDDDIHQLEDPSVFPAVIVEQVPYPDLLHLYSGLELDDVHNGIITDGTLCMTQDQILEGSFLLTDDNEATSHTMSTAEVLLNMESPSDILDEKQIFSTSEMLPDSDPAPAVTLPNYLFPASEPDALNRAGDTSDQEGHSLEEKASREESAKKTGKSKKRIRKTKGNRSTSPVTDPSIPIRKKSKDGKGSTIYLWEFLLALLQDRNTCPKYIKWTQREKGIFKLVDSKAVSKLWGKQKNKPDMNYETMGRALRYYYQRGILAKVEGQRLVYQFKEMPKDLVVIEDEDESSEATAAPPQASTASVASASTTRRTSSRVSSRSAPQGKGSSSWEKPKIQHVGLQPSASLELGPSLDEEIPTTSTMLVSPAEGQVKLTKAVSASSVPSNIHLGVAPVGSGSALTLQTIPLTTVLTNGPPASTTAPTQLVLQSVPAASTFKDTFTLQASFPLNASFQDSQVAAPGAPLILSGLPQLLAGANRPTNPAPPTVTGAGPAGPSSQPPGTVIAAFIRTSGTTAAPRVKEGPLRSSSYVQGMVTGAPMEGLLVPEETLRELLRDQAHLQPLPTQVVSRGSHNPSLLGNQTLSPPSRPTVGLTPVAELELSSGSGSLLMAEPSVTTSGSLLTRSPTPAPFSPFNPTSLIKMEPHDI
ETV1, sequence (P50549 whole entry): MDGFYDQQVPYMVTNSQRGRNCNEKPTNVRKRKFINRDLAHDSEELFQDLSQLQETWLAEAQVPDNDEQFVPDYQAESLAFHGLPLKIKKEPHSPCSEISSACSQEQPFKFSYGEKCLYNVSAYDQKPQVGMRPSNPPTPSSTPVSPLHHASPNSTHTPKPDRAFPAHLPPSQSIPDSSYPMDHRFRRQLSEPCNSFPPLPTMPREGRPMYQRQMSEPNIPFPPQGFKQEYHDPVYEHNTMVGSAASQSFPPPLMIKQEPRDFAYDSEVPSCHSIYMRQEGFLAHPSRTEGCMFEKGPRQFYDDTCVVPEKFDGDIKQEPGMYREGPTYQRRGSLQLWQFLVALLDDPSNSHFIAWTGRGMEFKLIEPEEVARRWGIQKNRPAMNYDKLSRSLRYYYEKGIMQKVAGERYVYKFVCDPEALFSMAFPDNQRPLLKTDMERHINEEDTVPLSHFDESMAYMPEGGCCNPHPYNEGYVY
ETV5, sequence (P41161 whole entry): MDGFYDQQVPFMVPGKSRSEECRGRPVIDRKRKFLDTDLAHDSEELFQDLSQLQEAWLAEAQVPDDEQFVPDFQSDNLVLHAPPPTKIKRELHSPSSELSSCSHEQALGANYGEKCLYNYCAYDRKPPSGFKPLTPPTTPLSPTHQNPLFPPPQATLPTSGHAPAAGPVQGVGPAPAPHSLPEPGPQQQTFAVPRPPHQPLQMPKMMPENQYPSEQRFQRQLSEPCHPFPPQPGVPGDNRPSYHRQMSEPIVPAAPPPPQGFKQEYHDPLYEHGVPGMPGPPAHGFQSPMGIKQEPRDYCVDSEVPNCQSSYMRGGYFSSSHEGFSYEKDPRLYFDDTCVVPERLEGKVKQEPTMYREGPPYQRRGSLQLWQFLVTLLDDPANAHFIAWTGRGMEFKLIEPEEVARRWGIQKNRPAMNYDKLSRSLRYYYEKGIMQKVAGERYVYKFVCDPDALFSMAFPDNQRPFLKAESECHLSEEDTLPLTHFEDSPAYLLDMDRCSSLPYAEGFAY
SPIB, sequence (Q01892 whole entry): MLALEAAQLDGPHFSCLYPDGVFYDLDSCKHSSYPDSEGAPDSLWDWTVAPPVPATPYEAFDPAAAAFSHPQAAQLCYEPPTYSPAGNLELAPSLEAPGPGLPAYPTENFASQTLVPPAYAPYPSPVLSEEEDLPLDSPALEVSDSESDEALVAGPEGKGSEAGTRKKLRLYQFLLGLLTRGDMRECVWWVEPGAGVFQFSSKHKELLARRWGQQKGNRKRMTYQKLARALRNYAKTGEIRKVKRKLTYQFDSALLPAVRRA

For GCTCGT, the binding signal in [1] was 1.19 fold enrichment (6-mer frequency, TF over GST control); in experiment [2] it was 1.16 fold enrichment (6-mer frequency, TF over GST control); in experiment [3], 1.26 fold enrichment (6-mer frequency, TF over GST control); in experiment [4], 1.12 fold enrichment (6-mer frequency, TF over GST control); in experiment [5] it was 1.15 fold enrichment (6-mer frequency, TF over GST control); in experiment [6], 1.14 fold enrichment (6-mer frequency, TF over GST control). For the same sequence, the binding signal in experiment [7] was 1.12 fold enrichment (6-mer frequency, TF over GST control); in experiment [8], 1.16 fold enrichment (6-mer frequency, TF over GST control); in experiment [9] it was 1.06 fold enrichment (6-mer frequency, TF over GST control); in experiment [10] it was 1.17 fold enrichment (6-mer frequency, TF over GST control); in experiment [11], 1.07 fold enrichment (6-mer frequency, TF over GST control); in experiment [12], 1.14 fold enrichment (6-mer frequency, TF over GST control). The binding signal is 1.24 fold enrichment (6-mer frequency, TF over GST control) in [13]; 1.11 fold enrichment (6-mer frequency, TF over GST control) in [14]; 1.29 fold enrichment (6-mer frequency, TF over GST control) in [15]; 1.16 fold enrichment (6-mer frequency, TF over GST control) in experiment [16]; 1.15 fold enrichment (6-mer frequency, TF over GST control) in [17].
